Experimental data reported in PubChem BioAssay (EPA / NIEHS).
Inconclusive results are not listed. Active and inactive are the calls of the source. Rule for the calls, unless noted: active = hit-call score of the fitted dose curve at least 0.9, where 1 is the maximum; inconclusive = response in the unintended direction; inactive = score below 0.9.

Read-out: alkyl and aryl transferase (GSTA2), GSTA2 (gene 2939)
Assay: CLD_GSTA2_6hr: CellzDirect (CLD) Gene Expression Assay for alkyl and aryl transferase (GSTA2) at 6 hours (AID 2283666)
Conditions: not given
Procedure: (§1) CLD_6hr is a cell-based, multiplexed-readout assay that uses hepatocyte, a human liver primary cell, with measurements taken at 6 hours after chemical dosing in a 96-well plate.CLD_GSTA2_6hr is one of 16 assay component(s) measured or calculated from the CLD_6hr assay. It is designed to make measurements of mRNA induction, a form of inducible reporter, as detected with chemiluminescence signals by Quantitative Nuclease Protection Assay (qNPA) technology.Data from the assay component CLD_GSTA2_6hr was analyzed at the endpoint, CLD_GSTA2_6hr, in the positive analysis fitting direction relative to DMSO as the negative control and baseline of activity. Using a type of inducible reporter, gain-of-signal activity can be used to understand changes in the reporter gene as they relate to the gene GSTA2. Furthermore, this assay endpoint can be referred to as a primary readout. To generalize the intended target to other relatable targets, this assay endpoint is annotated to the transferase intended target family, where subfamily is alkyl and aryl transferase.
Human hepatocyte cultures were treated daily for two consecutive days with fresh dosing solutions containing appropriate concentrations of the 320 ToxCast chemicals (chemical identities were blinded to CellzDirect and other ToxCast collaborators), vehicle control (0.2% DMSO), and positive control inducers as summarized in Table 1. […] These replicate data, coupled with internal replicates designed within the blinded ToxCast chemical library, provided additional data to evaluate interindividual differences between hepatocyte preparations and their potential impact on chemical profiles.Cell morphology and integrity were evaluated using phase-contrast microscopy as an indicator of hepatocyte cell health (Tyson & Green, 1987). Cultures for each treatment group (i.e., media, vehicle [0.2% DMSO], positive control inducers [multiple concentrations], and the ToxCast chemicals [multiple concentrations]) were observed and cell morphology was assessed relative to vehicle control cultures at each harvest time point (0, 6, 24, or 48 h). […] Images were evaluated at the conclusion of the study to assess changes in cell integrity and account for the effects of chemical exposure on uncharacteristic changes in concentration-dependent gene expression profiles. […]

Row | SMILES | outcome
1 | CCC(C)(CC)c1cc(NC(=O)c2c(OC)cccc2OC)on1 | inactive
2 | Cc1ccccc1CO[C@@H]1C[C@@]2(C(C)C)CC[C@]1(C)O2 | inactive
3 | CCNc1nc(NC(C)C)nc(SC)n1 | inactive
4 | CN(C)c1nc(=O)n(C2CCCCC2)c(=O)n1C | inactive

Tested on: not listed separately
Assay: Tanguay_ZF_120hpf_TR_legacy: (Legacy) Oregon State University Tanguay Lab 120 Hour Post-fertilization zebrafish Assay for Touch Response (AID 2283667)
Conditions: not given
Outline: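 Tropical 5D wild-type zebrafish embryos statically exposed to 120 hpf at 28°C, sealed and dark-covered, 0.64% DMSO final; touch response scored as present/absent by brightfield microscopy at 120 hpf. Trimethyltin chloride 5 uM positive control; dead embryos not scored.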

Row | SMILES | outcome | AC50
5 | Clc1ccc(C(Cl)(Cl)Cl)cc1 | inactive | –
6 | O=C(O)C(F)(F)C(F)(F)C(F)(F)C(F)(F)C(F)(F)C(F)(F)C(F)(F)C(F)(F)C(F)(F)F | inactive | –
7 | O=C(NC(=O)c1cc(F)c(F)cc1Cl)Nc1cc(F)ccc1N1CCC(C(=O)O)CC1 | inactive | –
8 | CCOP(=S)(OCC)SCSC(C)(C)C | inactive | –
9 | O=C(NC(=O)c1c(F)cccc1F)Nc1cc(Cl)c(OC(F)(F)C(F)F)c(Cl)c1 | inactive | –
10 | CCC(C)(CC)c1cc(NC(=O)c2c(OC)cccc2OC)on1 | inactive | –
11 | Cc1cccc([N+](=O)[O-])c1 | inactive | –
12 | CCCCCCCCCC[N+](C)(C)CCCCCCCCCC | inactive | –
13 | CCC(C)(c1ccc(O)cc1)c1ccc(O)cc1 | – | 42.4 µM (active)
14 | CCC(=O)O[C@H]1CC[C@H]2[C@@H]3CCC4=CC(=O)CC[C@]4(C)[C@H]3CC[C@]12C | inactive | –
15 | Cc1ccc(O)c(C)c1 | inactive | –
16 | C=CC(=O)NCNC(=O)C=C | inactive | –
17 | CCCN(CCC)N=O | inactive | –
18 | Oc1ccc(C(c2ccc(O)cc2)(C(F)(F)F)C(F)(F)F)cc1 | – | 52.8 µM (active)
19 | Cc1ccccc1CO[C@@H]1C[C@@]2(C(C)C)CC[C@]1(C)O2 | inactive | –
20 | CCCCCCCCOC(=O)c1ccccc1C(=O)OCCCCCCCC | inactive | –
21 | c1ccc(-c2ccccc2)cc1 | inactive | –
22 | COc1ccc(O)c(C(C)(C)C)c1 | inactive | –
23 | CCNc1nc(NC(C)C)nc(SC)n1 | inactive | –
24 | CCOCCOC(C)=O | inactive | –
25 | Oc1c(Cl)c(Cl)c(Cl)c(Cl)c1Cl | inactive | –
26 | C[C@]12CCC(=O)C=C1CC[C@@H]1[C@@H]2CC[C@]2(C)C(=O)CC[C@@H]12 | – | 26.8 µM (active)
27 | CCCCCCCCCc1ccc(O)cc1 | inactive | –
28 | O=C(O)C(F)(F)C(F)(F)C(F)(F)C(F)(F)C(F)(F)C(F)(F)C(F)(F)C(F)(F)F | inactive | –
29 | CC(C)(c1ccccc1)c1ccc(O)cc1 | inactive | –
30 | COS(=O)(=O)OC | inactive | –

Read-out: sulfotransferase (SULT2A), SULT2A1 (gene 6822)
Assay: CLD_SULT2A_6hr: CellzDirect (CLD) Gene Expression Assay for sulfotransferase (SULT2A) at 6 hours (AID 2283669);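 note: hits raise transcript level above the DMSO vehicle baseline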
Conditions: not given
Outline: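 Primary human hepatocytes from two donor preparations were dosed daily with chemicals or 0.2% DMSO and harvested at 6 h. Transcript induction read by qNPA chemiluminescence, fitted for gain of signal relative to DMSO; morphology-based cytotoxicity annotated.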

Row | SMILES | outcome
31 | CCC(C)(CC)c1cc(NC(=O)c2c(OC)cccc2OC)on1 | inactive
32 | Cc1ccccc1CO[C@@H]1C[C@@]2(C(C)C)CC[C@]1(C)O2 | inactive
33 | CCNc1nc(NC(C)C)nc(SC)n1 | inactive
34 | CN(C)c1nc(=O)n(C2CCCCC2)c(=O)n1C | inactive

Read-out: Cytochrome P450 (CYP24A1_1), CYP24A1 (gene 1591)
Assay: LTEA_HepaRG_CYP24A1_1: Life Technologies and Expression Analysis (LTEA) Assay for Cytochrome P450 (CYP24A1_1) using HepaRG (AID 2283671; active = hit-call score of the fitted dose curve at least 0.9, where 1 is the maximum; inactive = score below 0.9)
Conditions: mRNA level, 48 h; actives raise or lower the signal
Outline: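 Differentiated human HepaRG cells in serum-free induction medium, exposed 48 h in duplicate to eight half-log concentrations from 100 uM top, 0.5% DMSO. Transcript measured by TaqMan qRT-PCR, normalised to ACTB, GAPDH, POLR2A; bidirectional fitting versus DMSO.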

Row | SMILES | outcome
35 | O=C(O)C(F)(F)C(F)(F)C(F)(F)C(F)(F)C(F)(F)C(F)(F)C(F)(F)C(F)(F)C(F)(F)F | inactive
36 | CCCCCCCCCc1ccc(O)cc1 | inactive
37 | COS(=O)(=O)OC | inactive

Read-out: glucuronosyltransferase (UGT1A1), UGT1A1 (gene 54658)
Assay: CLD_UGT1A1_6hr: CellzDirect (CLD) Gene Expression Assay for glucuronosyltransferase (UGT1A1) at 6 hours (AID 2283672)
Conditions: not given
Procedure: as §1, with “plate.CLD_UGT1A1_6hr” for “plate.CLD_GSTA2_6hr”, “CLD_UGT1A1_6hr” for “CLD_GSTA2_6hr”, “CLD_UGT1A1_6hr,” for “CLD_GSTA2_6hr,”, “UGT1A1.” for “GSTA2.”, “glucuronosyltransferase.” for “alkyl and aryl transferase.”
Human hepatocyte cultures were treated daily for two consecutive days with fresh dosing solutions containing appropriate concentrations of the 320 ToxCast chemicals (chemical identities were blinded to CellzDirect and other ToxCast collaborators), vehicle control (0.2% DMSO), and positive control inducers as summarized in Table 1. Due to the large number of treatment groups and chemicals examined, the ToxCast chemicals were divided into two groups (spanning two independent cultures of hepatocytes from separate donor preparations (Hu778: ToxCast plates 1 and 2; Hu776: ToxCast plates 3 and 4). Each preparation of human hepatocyte cultures was treated with respective vehicle control, medium only control, set of six positive controls/reference chemicals for the five hepatic receptor pathways, and a subset of eight of the ToxCast chemicals (indoxacarb, pyrithiobac-sodium, norflurazon, cyhalofop-butyl, methomyl, thiram, acetochlor, and propiconazole). These replicate data, coupled with internal replicates designed within the blinded ToxCast chemical library, provided additional data to evaluate interindividual differences between hepatocyte preparations and their potential impact on chemical profiles.Cell morphology and integrity were evaluated using phase-contrast microscopy as an indicator of hepatocyte cell health (Tyson & Green, 1987). Cultures for each treatment group (i.e., media, vehicle [0.2% DMSO], positive control inducers [multiple concentrations], and the ToxCast chemicals [multiple concentrations]) were observed and cell morphology was assessed relative to vehicle control cultures at each harvest time point (0, 6, 24, or 48 h). […] Images were evaluated at the conclusion of the study to assess changes in cell integrity and account for the effects of chemical exposure on uncharacteristic changes in concentration-dependent gene expression profiles. The results from these determinations of apparent cytotoxicity were annotated (yes/no) alongside the corresponding qNPA data for reference.At the conclusion of each treatment period, hepatocyte cultures (96-well) were washed with 1 volume of HBSS, lysed by addition of 25 ul ArrayPlate lysis buffer (HTG, Tucson, AZ), and 70 ul/well of Denaturation Oil, denatured by incubation at 95C for 10 min, and frozen at approximately -70C until analysis by nuclease protection assay (qNPA) (Roberts et al., 2007). […]

Row | SMILES | outcome
38 | CCC(C)(CC)c1cc(NC(=O)c2c(OC)cccc2OC)on1 | inactive
39 | Cc1ccccc1CO[C@@H]1C[C@@]2(C(C)C)CC[C@]1(C)O2 | inactive
40 | CCNc1nc(NC(C)C)nc(SC)n1 | inactive
41 | CN(C)c1nc(=O)n(C2CCCCC2)c(=O)n1C | inactive

Read-out: xenobiotic metabolism (CYP1A1), CYP1A1 (gene 1543)
Assay: CLD_CYP1A1_24hr: CellzDirect (CLD) Gene Expression Assay for xenobiotic metabolism (CYP1A1) at 24 hours (AID 2283673)
Conditions: not given
Procedure: CLD_24hr is a cell-based, multiplexed-readout assay that uses hepatocyte, a human liver primary cell, with measurements taken at 24 hours after chemical dosing in a 96-well plate.CLD_CYP1A1_24hr is one of 16 assay component(s) measured or calculated from the CLD_24hr assay. It is designed to make measurements of mRNA induction, a form of inducible reporter, as detected with chemiluminescence signals by Quantitative Nuclease Protection Assay (qNPA) technology.Data from the assay component CLD_CYP1A1_24hr was analyzed at the endpoint, CLD_CYP1A1_24hr, in the positive analysis fitting direction relative to DMSO as the negative control and baseline of activity. Using a type of inducible reporter, gain-of-signal activity can be used to understand changes in the reporter gene as they relate to the gene CYP1A1. Furthermore, this assay endpoint can be referred to as a primary readout. To generalize the intended target to other relatable targets, this assay endpoint is annotated to the cyp intended target family, where subfamily is xenobiotic metabolism.
Human hepatocyte cultures were treated daily for two consecutive days with fresh dosing solutions containing appropriate concentrations of the 320 ToxCast chemicals (chemical identities were blinded to CellzDirect and other ToxCast collaborators), vehicle control (0.2% DMSO), and positive control inducers as summarized in Table 1. […] These replicate data, coupled with internal replicates designed within the blinded ToxCast chemical library, provided additional data to evaluate interindividual differences between hepatocyte preparations and their potential impact on chemical profiles.Cell morphology and integrity were evaluated using phase-contrast microscopy as an indicator of hepatocyte cell health (Tyson & Green, 1987). Cultures for each treatment group (i.e., media, vehicle [0.2% DMSO], positive control inducers [multiple concentrations], and the ToxCast chemicals [multiple concentrations]) were observed and cell morphology was assessed relative to vehicle control cultures at each harvest time point (0, 6, 24, or 48 h). […]

Row | SMILES | AC50 | outcome
42 | CCC(C)(CC)c1cc(NC(=O)c2c(OC)cccc2OC)on1 | 20 µM (active) | –
43 | Cc1ccccc1CO[C@@H]1C[C@@]2(C(C)C)CC[C@]1(C)O2 | – | inactive
44 | CCNc1nc(NC(C)C)nc(SC)n1 | 3.97 µM (active) | –
